Measured values from the supplement of paper PMC12669032.
Values without a mark were called inactive.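 The calls were made as follows: active = AUC reduced over 20% with Padj below 0.05 in at least 2 of 3 replicates; inactive = otherwise.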

Key:
Experiment in all cases: growth AUC relative to DMSO control (median of replicates) (fraction); higher = more growth (less inhibition), active = hit call of the paper
Conditions in all cases: 20 µM; 24 h
Akkermansia muciniphila = tested on: Akkermansia muciniphila
In short: (§1)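 For each compound at 20 µM (1% DMSO), gut bacterial monocultures seeded at OD600 0.05 grew anaerobically in mGAM at 37 °C in round-bottom 96-well plates. Hourly OD600 readings over 24 h gave growth curves whose minimum OD was set to 0. Area under these curves was normalised to the plate median of solvent-only wells, or to row and column medians on the industrial chemical plate. Values are medians of three biological replicates grown on separate days.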

Bacteroides caccae = tested on: Bacteroides caccae
In short: as §1

Bacteroides clarus = tested on: Bacteroides clarus
In short: as §1

Bacteroides dorei = tested on: Bacteroides dorei
In short: as §1

Bacteroides stercoris = tested on: Bacteroides stercoris
In short: as §1

[1] = tested on: Bacteroides thetaiotaomicron
In short: as §1

Bacteroides uniformis = tested on: Bacteroides uniformis
In short: as §1

[2] = tested on: Bifidobacterium longum subsp. longum
In short: as §1

Clostridium difficile = tested on: Clostridium difficile
In short: as §1

Collinsella aerofaciens = tested on: Collinsella aerofaciens
In short: as §1

CC(=O)O.CCCCCCCCCCCCN=C(N)N
growth AUC (Akkermansia muciniphila): 1.28
growth AUC (Bacteroides caccae): 1.02
growth AUC (Bacteroides clarus): 0.988
growth AUC (Bacteroides dorei): 0.985
growth AUC (Bacteroides stercoris): 1.17
growth AUC [1]: 1.01
growth AUC (Bacteroides uniformis): 0.986
growth AUC [2]: 0.917
growth AUC (Clostridium difficile): 1
growth AUC (Collinsella aerofaciens): 0.972

CC1(C)C(C=C(Cl)Cl)C1C(=O)OCc1cccc(Oc2ccccc2)c1 (mixture of isomers)
growth AUC (Akkermansia muciniphila): 1.02
growth AUC (Bacteroides caccae): 0.991
growth AUC (Bacteroides clarus): 0.98
growth AUC (Bacteroides dorei): 1.01
growth AUC (Bacteroides stercoris): 1.07
growth AUC [1]: 1.02
growth AUC (Bacteroides uniformis): 1.03
growth AUC [2]: 0.957
growth AUC (Clostridium difficile): 1.01
growth AUC (Collinsella aerofaciens): 0.942

CCc1nn(C)c(C(=O)NCc2ccc(C(C)(C)C)cc2)c1Cl
growth AUC (Akkermansia muciniphila): 1.02
growth AUC (Bacteroides caccae): 0.94
growth AUC (Bacteroides clarus): 0.929
growth AUC (Bacteroides dorei): 0.921
growth AUC (Bacteroides stercoris): 0.725 (active)
growth AUC [1]: 0.694 (active)
growth AUC (Bacteroides uniformis): 0.982
growth AUC [2]: 0.95
growth AUC (Clostridium difficile): 0.972
growth AUC (Collinsella aerofaciens): 0.887

CNC(=O)/C(=N\OC)c1ccccc1Oc1ccccc1
growth AUC (Akkermansia muciniphila): 0.873
growth AUC (Bacteroides caccae): 0.981
growth AUC (Bacteroides clarus): 0.959
growth AUC (Bacteroides dorei): 0.97
growth AUC (Bacteroides stercoris): 0.953
growth AUC [1]: 1.02
growth AUC (Bacteroides uniformis): 0.998
growth AUC [2]: 0.987
growth AUC (Clostridium difficile): 1.01
growth AUC (Collinsella aerofaciens): 1.03

COCC(C)N(C(=O)CCl)c1c(C)csc1C (stereo not given)
growth AUC (Akkermansia muciniphila): 1.35
growth AUC (Bacteroides caccae): 1.03
growth AUC (Bacteroides clarus): 1.01
growth AUC (Bacteroides dorei): 0.929
growth AUC (Bacteroides stercoris): 1.04
growth AUC [1]: 0.973
growth AUC (Bacteroides uniformis): 0.93
growth AUC [2]: 0.841
growth AUC (Clostridium difficile): 0.847
growth AUC (Collinsella aerofaciens): 0.922

COP(=S)(OC)Oc1ccc(Sc2ccc(OP(=S)(OC)OC)cc2)cc1
growth AUC (Akkermansia muciniphila): 0.994
growth AUC (Bacteroides caccae): 0.986
growth AUC (Bacteroides clarus): 1.04
growth AUC (Bacteroides dorei): 0.979
growth AUC (Bacteroides stercoris): 1.08
growth AUC [1]: 1.04
growth AUC (Bacteroides uniformis): 0.968
growth AUC [2]: 0.94
growth AUC (Clostridium difficile): 0.996
growth AUC (Collinsella aerofaciens): 0.992

O=[N+]([O-])C(Br)(CO)CO
growth AUC (Akkermansia muciniphila): 0.966
growth AUC (Bacteroides caccae): 0.987
growth AUC (Bacteroides clarus): 1.01
growth AUC (Bacteroides dorei): 1.03
growth AUC (Bacteroides stercoris): 1.01
growth AUC [1]: 0.962
growth AUC (Bacteroides uniformis): 0.976
growth AUC [2]: 0.991
growth AUC (Clostridium difficile): 0.996
growth AUC (Collinsella aerofaciens): 1.01

N#Cc1c(O)c(Cl)c(Cl)c(C#N)c1Cl
growth AUC (Akkermansia muciniphila): 1.02
growth AUC (Bacteroides caccae): 0.98
growth AUC (Bacteroides clarus): 0.979
growth AUC (Bacteroides dorei): 0.969
growth AUC (Bacteroides stercoris): 0.979
growth AUC [1]: 0.995
growth AUC (Bacteroides uniformis): 0.784 (active)
growth AUC [2]: 1.02
growth AUC (Clostridium difficile): 1.02
growth AUC (Collinsella aerofaciens): 0.985

CCOc1ccc(C(C)(C)COCc2cccc(Oc3ccccc3)c2)cc1
growth AUC (Akkermansia muciniphila): 1.08
growth AUC (Bacteroides caccae): 0.967
growth AUC (Bacteroides clarus): 1.03
growth AUC (Bacteroides dorei): 0.967
growth AUC (Bacteroides stercoris): 0.792
growth AUC [1]: 0.958
growth AUC (Bacteroides uniformis): 1.05
growth AUC [2]: 1.48
growth AUC (Clostridium difficile): 1.04
growth AUC (Collinsella aerofaciens): 0.967

O=P(O)(O)CCCl
growth AUC (Akkermansia muciniphila): 1.07
growth AUC (Bacteroides caccae): 0.964
growth AUC (Bacteroides clarus): 1.02
growth AUC (Bacteroides dorei): 0.986
growth AUC (Bacteroides stercoris): 1.08
growth AUC [1]: 1.01
growth AUC (Bacteroides uniformis): 1.03
growth AUC [2]: 1.07
growth AUC (Clostridium difficile): 0.959
growth AUC (Collinsella aerofaciens): 0.973

O=C(NC(=O)c1c(F)cccc1F)Nc1cc(Cl)c(OC(F)(F)C(F)F)c(Cl)c1
growth AUC (Akkermansia muciniphila): 1.17
growth AUC (Bacteroides caccae): 1
growth AUC (Bacteroides clarus): 0.954
growth AUC (Bacteroides dorei): 0.967
growth AUC (Bacteroides stercoris): 1.05
growth AUC [1]: 0.998
growth AUC (Bacteroides uniformis): 0.956
growth AUC [2]: 0.999
growth AUC (Clostridium difficile): 0.967
growth AUC (Collinsella aerofaciens): 0.994

CCOP(=S)(OCC)SCCS(=O)(=O)CC
growth AUC (Akkermansia muciniphila): 1.05
growth AUC (Bacteroides caccae): 1.02
growth AUC (Bacteroides clarus): 1
growth AUC (Bacteroides dorei): 0.977
growth AUC (Bacteroides stercoris): 1.03
growth AUC [1]: 0.99
growth AUC (Bacteroides uniformis): 0.986
growth AUC [2]: 1.01
growth AUC (Clostridium difficile): 1
growth AUC (Collinsella aerofaciens): 0.995

C[Si](Cn1cncn1)(c1ccc(F)cc1)c1ccc(F)cc1
growth AUC (Akkermansia muciniphila): 0.895
growth AUC (Bacteroides caccae): 0.891
growth AUC (Bacteroides clarus): 0.907
growth AUC (Bacteroides dorei): 0.854
growth AUC (Bacteroides stercoris): 0.952
growth AUC [1]: 0.895
growth AUC (Bacteroides uniformis): 0.913
growth AUC [2]: 0.923
growth AUC (Clostridium difficile): 1
growth AUC (Collinsella aerofaciens): 0.931

C#CCOS(=O)OC1CCCCC1Oc1ccc(C(C)(C)C)cc1 (mixture of isomers)
growth AUC (Akkermansia muciniphila): 1.08
growth AUC (Bacteroides caccae): 0.98
growth AUC (Bacteroides clarus): 0.976
growth AUC (Bacteroides dorei): 0.984
growth AUC (Bacteroides stercoris): 0.916
growth AUC [1]: 0.991
growth AUC (Bacteroides uniformis): 0.99
growth AUC [2]: 0.908
growth AUC (Clostridium difficile): 0.956
growth AUC (Collinsella aerofaciens): 0.975

CCN(CC)C(=S)[S-].O.O.O.[Na+]
growth AUC (Akkermansia muciniphila): 0.862
growth AUC (Bacteroides caccae): 0.981
growth AUC (Bacteroides clarus): 1.01
growth AUC (Bacteroides dorei): 0.978
growth AUC (Bacteroides stercoris): 1.08
growth AUC [1]: 0.848
growth AUC (Bacteroides uniformis): 1.01
growth AUC [2]: 0.961
growth AUC (Clostridium difficile): 1.04
growth AUC (Collinsella aerofaciens): 0.925

CCCCN(CCCC)N=O
growth AUC (Akkermansia muciniphila): 0.985
growth AUC (Bacteroides caccae): 1.01
growth AUC (Bacteroides clarus): 1.02
growth AUC (Bacteroides dorei): 1.01
growth AUC (Bacteroides stercoris): 1
growth AUC [1]: 1
growth AUC (Bacteroides uniformis): 1
growth AUC [2]: 1.01
growth AUC (Clostridium difficile): 1.01
growth AUC (Collinsella aerofaciens): 1.03

CSc1nnc(C(C)(C)C)c(=O)n1N
growth AUC (Akkermansia muciniphila): 0.996
growth AUC (Bacteroides caccae): 1.07
growth AUC (Bacteroides clarus): 1.01
growth AUC (Bacteroides dorei): 1.02
growth AUC (Bacteroides stercoris): 1.06
growth AUC [1]: 0.996
growth AUC (Bacteroides uniformis): 1.02
growth AUC [2]: 1.09
growth AUC (Clostridium difficile): 1.03
growth AUC (Collinsella aerofaciens): 1

CCCCOC(=O)c1ccccc1C(=O)OCCCC
growth AUC (Akkermansia muciniphila): 1.05
growth AUC (Bacteroides caccae): 0.94
growth AUC (Bacteroides clarus): 1.01
growth AUC (Bacteroides dorei): 0.998
growth AUC (Bacteroides stercoris): 0.99
growth AUC [1]: 1
growth AUC (Bacteroides uniformis): 0.978
growth AUC [2]: 0.938
growth AUC (Clostridium difficile): 1.02
growth AUC (Collinsella aerofaciens): 0.985

O=S(=O)(Oc1ccc(Cl)cc1)c1ccc(Cl)cc1
growth AUC (Akkermansia muciniphila): 1.09
growth AUC (Bacteroides caccae): 0.97
growth AUC (Bacteroides clarus): 0.998
growth AUC (Bacteroides dorei): 0.812
growth AUC (Bacteroides stercoris): 0.973
growth AUC [1]: 0.972
growth AUC (Bacteroides uniformis): 0.995
growth AUC [2]: 1.02
growth AUC (Clostridium difficile): 1.01
growth AUC (Collinsella aerofaciens): 0.961

COP(=O)(OC)O/C(C)=C/C(=O)N(C)C
growth AUC (Akkermansia muciniphila): 1.15
growth AUC (Bacteroides caccae): 1.01
growth AUC (Bacteroides clarus): 0.988
growth AUC (Bacteroides dorei): 0.993
growth AUC (Bacteroides stercoris): 1.02
growth AUC [1]: 0.988
growth AUC (Bacteroides uniformis): 1.02
growth AUC [2]: 0.989
growth AUC (Clostridium difficile): 0.987
growth AUC (Collinsella aerofaciens): 0.996

CNC(=O)O/N=C(\SC)C(=O)N(C)C
growth AUC (Akkermansia muciniphila): 1.01
growth AUC (Bacteroides caccae): 0.999
growth AUC (Bacteroides clarus): 0.967
growth AUC (Bacteroides dorei): 1.05
growth AUC (Bacteroides stercoris): 1.05
growth AUC [1]: 0.993
growth AUC (Bacteroides uniformis): 1.01
growth AUC [2]: 0.957
growth AUC (Clostridium difficile): 0.965
growth AUC (Collinsella aerofaciens): 0.999

Nc1ccc(Cc2ccc(N)c(Cl)c2)cc1Cl
growth AUC (Akkermansia muciniphila): 0.988
growth AUC (Bacteroides caccae): 0.994
growth AUC (Bacteroides clarus): 0.981
growth AUC (Bacteroides dorei): 1.01
growth AUC (Bacteroides stercoris): 0.931
growth AUC [1]: 0.971
growth AUC (Bacteroides uniformis): 0.968
growth AUC [2]: 1.02
growth AUC (Clostridium difficile): 1
growth AUC (Collinsella aerofaciens): 1

CC1=NNC(=O)N(/N=C/c2cccnc2)C1
growth AUC (Akkermansia muciniphila): 0.995
growth AUC (Bacteroides caccae): 1.01
growth AUC (Bacteroides clarus): 0.98
growth AUC (Bacteroides dorei): 1.04
growth AUC (Bacteroides stercoris): 1.01
growth AUC [1]: 1.02
growth AUC (Bacteroides uniformis): 1.04
growth AUC [2]: 0.993
growth AUC (Clostridium difficile): 1.07
growth AUC (Collinsella aerofaciens): 1.1

O=c1oc2ccccc2c(O)c1C1CC(c2ccc(-c3ccc(Br)cc3)cc2)Cc2ccccc21 (stereo not given)
growth AUC (Akkermansia muciniphila): 0.966
growth AUC (Bacteroides caccae): 0.91
growth AUC (Bacteroides clarus): 0.335 (active)
growth AUC (Bacteroides dorei): 0.89
growth AUC (Bacteroides stercoris): 0.00883 (active)
growth AUC [1]: 0.788 (active)
growth AUC (Bacteroides uniformis): 0.86
growth AUC [2]: 0.647 (active)
growth AUC (Clostridium difficile): 0.263 (active)
growth AUC (Collinsella aerofaciens): 0.911

COc1ccc(-c2ccccc2)cc1NNC(=O)OC(C)C
growth AUC (Akkermansia muciniphila): 0.865
growth AUC (Bacteroides caccae): 0.921
growth AUC (Bacteroides clarus): 0.974
growth AUC (Bacteroides dorei): 0.991
growth AUC (Bacteroides stercoris): 1.08
growth AUC [1]: 0.958
growth AUC (Bacteroides uniformis): 0.942
growth AUC [2]: 0.982
growth AUC (Clostridium difficile): 0.993
growth AUC (Collinsella aerofaciens): 1.05

CNc1nc(C)c(C)c(OC(=O)N(C)C)n1
growth AUC (Akkermansia muciniphila): 0.975
growth AUC (Bacteroides caccae): 0.99
growth AUC (Bacteroides clarus): 0.953
growth AUC (Bacteroides dorei): 1.02
growth AUC (Bacteroides stercoris): 0.963
growth AUC [1]: 0.986
growth AUC (Bacteroides uniformis): 1.04
growth AUC [2]: 1.04
growth AUC (Clostridium difficile): 0.987
growth AUC (Collinsella aerofaciens): 0.994

CP(=O)(O)CCC(N)C(=O)[O-].[NH4+] (stereo not given)
growth AUC (Akkermansia muciniphila): 1.08
growth AUC (Bacteroides caccae): 1.04
growth AUC (Bacteroides clarus): 1.03
growth AUC (Bacteroides dorei): 0.977
growth AUC (Bacteroides stercoris): 1.2
growth AUC [1]: 1
growth AUC (Bacteroides uniformis): 1.02
growth AUC [2]: 1.02
growth AUC (Clostridium difficile): 1.01
growth AUC (Collinsella aerofaciens): 1.02
